Bioassay records as filed in PubChem BioAssay.
Chlamy TAG – inducers of triacylglycerol accumulation in Chlamydomonas reinhardtii algae; Chlamydomonas reinhardtii TAG, Nile Red fluorescence, 72 h; calls only at 10 µM (by protocol); actives 0.84% (n = 44,000); call rule not given here;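 also: hits raise Nile Red signal meaning more stored TAG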
Calls only. Only a selection was taken, and hits are over-represented in it overall.

COc1ccc(CN(C)C2CCCCC2)cc1C was read as Chlamy TAG active.
For CN1CCCN(Cc2cccc(Br)c2)CC1 the results were Chlamy TAG inactive.
Screening CC(=O)c1cccc(N/C=C/[N+](=O)[O-])c1 returned Chlamy TAG inactive.
CCc1ccccc1N(CC(=O)Nc1ccccc1C(=O)NCc1ccccc1)S(C)(=O)=O was read as Chlamy TAG inactive.
For COc1cccc(NC(=O)c2ccc(Br)cc2)c1 the results were Chlamy TAG inactive.
Screening CCN(C(=O)Nc1ccc(OC)cc1)c1nnc(-c2ccc(Cl)cc2)s1 returned Chlamy TAG inactive.
For COc1ccc(CNCc2ccc(C)cc2)c(OC)c1 the results were Chlamy TAG active.
`COc1cccc(C(=O)Nc2ccc3oc(-c4ccncc4)nc3c2)c1` gave Chlamy TAG active.
Screening O=C(Nc1ncc(Cc2ccccc2)s1)c1ccccc1Cl returned Chlamy TAG inactive.
Screening CC(C)NC(=O)c1ccccc1NC(=O)c1ccc(Br)cc1 returned Chlamy TAG active.
Screening Brc1ccc(CN2CCN(c3ccccn3)CC2)o1 returned Chlamy TAG inactive.
`COc1cc(C(=O)N2CCN(Cc3ccc(OC)c(OC)c3OC)CC2)cc(OC)c1OC` gave Chlamy TAG inactive.
`Cc1ccc(S(=O)(=O)N(CC(=O)N(C)C)c2ccc(Cl)cc2)cc1` gave Chlamy TAG inactive.
For CCOc1ccc(CN(C)C2CCN(C)CC2)cc1 the results were Chlamy TAG inactive.
`CN1CCC(N(C)Cc2coc3ccccc3c2=O)CC1` gave Chlamy TAG inactive.
For CC(=O)Nc1ccc(N=C(C)C2=C(O)c3ccccc3C2=O)cc1 the results were Chlamy TAG inactive.
Screening CC(C)Cn1cc(C=O)c2ccccc21 returned Chlamy TAG inactive.
Screening CC(C)(Oc1ccc(Cl)cc1)C(=O)N1CCN(c2ccc(F)cc2)CC1 returned Chlamy TAG active.
Screening COc1ccc(CNC2CCCC2)cc1C returned Chlamy TAG inactive.
`Oc1ccccc1-c1cc(-c2cccc(Br)c2)n[nH]1` gave Chlamy TAG inactive.
Screening Cc1ccc(C(=O)NCCN(C)C)cc1[N+](=O)[O-] returned Chlamy TAG inactive.
For COc1ccc(CN2CCN(C/C=C/c3ccccc3)CC2)c(O)c1 the results were Chlamy TAG inactive.
For Cc1ccc(OCCN2CCOCC2)c(Br)c1 the results were Chlamy TAG inactive.
`NNC(=Nc1ccccc1Cl)c1nc2ccccc2s1` gave Chlamy TAG inactive.
For O=C(Nc1ccc2oc(-c3cccnc3)nc2c1)c1ccncc1 the results were Chlamy TAG inactive.
For COc1cccc(CN(C)C2CCN(C)CC2)c1 the results were Chlamy TAG inactive.
`Cc1ccc(C(=O)c2ccc(N3CCN(C)CC3)c(F)c2)cc1C` gave Chlamy TAG active.
For COc1cc(C(=O)Nc2nc3c(s2)CCCC3)cc(OC)c1OC the results were Chlamy TAG active.
Screening COc1cc(CN2CCCCCC2)ccc1O returned Chlamy TAG inactive.
Screening COc1cccc(N2C(=O)C(O)=C(C(C)=O)C2c2ccc([N+](=O)[O-])cc2)c1 (stereo not drawn) returned Chlamy TAG inactive.
Screening Cc1ccc(N2C(=O)CC(N3CCCCC3C)C2=O)cc1 (stereo not drawn) returned Chlamy TAG inactive.
For COc1ccc(Nc2nc(N)nc(CN(C)C3CCCCC3)n2)cc1 the results were Chlamy TAG inactive.
Screening O=C(c1ccccc1Cl)c1coc2ccc(Cl)cc2c1=O returned Chlamy TAG inactive.
Screening CCCOc1cccc(C(=O)Nc2cccc(C)c2C)c1 returned Chlamy TAG inactive.
For C=CCNC(=O)COc1ccc(C)cc1C the results were Chlamy TAG inactive.
Screening CC(=O)c1cccc(NC(=O)c2cc(Br)ccc2Cl)c1 returned Chlamy TAG inactive.
COc1ccc(CN(C)C2CCCCC2)cc1 was read as Chlamy TAG active.
Screening O=C(NCCC1=CCCCC1)c1cccc([N+](=O)[O-])c1 returned Chlamy TAG inactive.
`CN(CC(O)COCc1ccc2c(c1)OCO2)C1CCCCC1` (stereo not drawn) gave Chlamy TAG inactive.
Cc1c(NC(=O)Cc2ccccc2)cccc1-c1nc2ccccc2o1 was read as Chlamy TAG inactive.
